Experimental data from PubChem BioAssay.
The list shows a part of the results. The source made the active and inactive calls. Unless noted, the rule behind the calls is not given here.

Key:
[1] = inhibition of Brca1/Bard1 split-luciferase complementation, confirmation, counter-screen for Mdm2/MdmX interaction inhibitor project, luminescence, single concentration (AID 504668); details: Brca1/Bard1 bimolecular luciferase complementation counterscreen, at 8 µM, stronger effect = higher value
[2] = target: Tumor necrosis factor receptor superfamily member 10B (Homo sapiens) (UniProt O14763); experiment: caspase-8 TRAIL sensitization, hit retest, confirmation, cell-based, NB7+caspase-8, with/without TRAIL, luminescence panel (AID 651596; in the data active = activity above about 50%); details: NB7 neuroblastoma + caspase-8, TRAIL sensitization, luminescence viability, with TRAIL, mean of runs, at 10 µM, stronger effect = higher value
Sequence of Tumor necrosis factor receptor superfamily member 10B (Homo sapiens) (O14763 whole entry, looked up): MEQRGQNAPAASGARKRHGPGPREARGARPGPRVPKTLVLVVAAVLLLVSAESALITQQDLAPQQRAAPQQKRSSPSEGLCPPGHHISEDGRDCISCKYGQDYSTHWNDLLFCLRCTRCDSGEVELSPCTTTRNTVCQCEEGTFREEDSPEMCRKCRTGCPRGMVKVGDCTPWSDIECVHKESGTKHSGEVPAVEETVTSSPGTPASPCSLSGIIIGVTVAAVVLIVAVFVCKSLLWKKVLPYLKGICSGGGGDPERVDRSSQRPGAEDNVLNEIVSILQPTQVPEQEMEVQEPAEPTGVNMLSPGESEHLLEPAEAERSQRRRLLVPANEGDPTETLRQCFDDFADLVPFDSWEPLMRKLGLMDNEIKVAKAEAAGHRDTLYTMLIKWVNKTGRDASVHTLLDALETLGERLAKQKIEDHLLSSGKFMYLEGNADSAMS

[3] = as above; details: NB7 neuroblastoma + caspase-8, without TRAIL, luminescence viability, without TRAIL, mean of runs, at 10 µM
[4] = HIF-2a reporter inhibitor retest, confirmation, luminescence, 786-0 RCC cells (AID 651580;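 active = mean inhibition across four replicates of at least 40 percent at the single tested concentration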); details: HIF-2a luciferase reporter luminescence, overnight, at 18.8 µM, stronger effect = higher value
[5] = HIF-1a luciferase reporter signal reduction – MiaPaCa-2 cells, single concentration, counter-screen for HIF-2a inhibitor project, confirmation (AID 651589;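 active = mean inhibition of the reporter signal across four replicates at the single tested dose of 50% or more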); details: MiaPaCa-2 HIF-1a luciferase reporter, desferoxamine, overnight; at 18.8 µM; stronger effect = higher value

Structure (SMILES) | inhibition [1] | activity [2] [%] | activity [3] [%] | inhibition [4] | inhibition [5]
O=C(Nc1ccc(OC(F)F)cc1)Nc1cccc(C(F)(F)F)c1 | 24.4% (active) | 85.3 | 69.6 | – | –
Cc1ccc2sc(N(CCCN(C)C)C(=O)CCS(=O)(=O)c3ccccc3)nc2c1C | 29.9% (active) | 62 | 93 | – | –
COC(=O)c1c(NC(=O)c2ccc(OC(C)C)cc2)sc2c1CC(C)(C)NC2(C)C | 23.6% (active) | 43.5 | 31.2 | – | –
COc1ccccc1C(=O)Nc1nc(-c2ccc(S(=O)(=O)N3CCOCC3)cc2)cs1 | 29.5% (active) | 89.5 | 80.6 | – | –
O=C(CSc1ccccn1)Nc1nonc1[N+](=O)[O-] | 29.3% (active) | 30.1 | 58.2 | – | –
Cc1ccc(-c2nn(C(C)(C)C)c3ncnc(N)c23)cc1 | 30.7% (active) | – | – | 70.1% (active) | 93.8% (active)
CCCCCCCC[n+]1cccc2c3ccccc3ccc21 | 23.3% (active) | 74.7 | 63.9 | – | –
CCCCCc1cc(=O)oc2c(C(CCN3CCCCC3)c3cc(OC)c(OC)c(OC)c3)c(OC)cc(OC)c12 (stereo not given) | 26.6% (active) | 45.4 | 36.5 | – | –
CCN(CC)CCCNc1ccc(-c2nnc(-c3ccc(OCC(C)C)cc3)o2)cn1 | 23.9% (active) | 82.5 | 97.9 | – | –
N#CC1(NC(=O)Cn2ncc(Cl)c(Cl)c2=O)CCCCC1 | 29.6% (active) | 98.5 | 99.2 | – | –
N#Cc1nc(NCC(F)F)nc(Nc2cc(F)cc(F)c2)n1 | 28% (active) | 63.2 | 71.3 | – | –
CC(=O)Nc1ccc(NC2=Nc3ccccc3N3C2=Nc2c(c(C)nn2-c2ccccc2)C3c2ccccc2)cc1 (stereo not given) | 32.1% (active) | 89.4 | 73.6 | – | –
Cc1ccc(N(Cc2cc(=O)[nH]c3ccccc23)C(=O)CCl)cc1 | 25.3% (active) | 99.1 | 99.3 | 76.7% (active) | 107% (active)
COc1cccc(N2CCN(c3ncnc4c3cnn4-c3ccc(C)cc3C)CC2)c1 | 28% (active) | 97.8 | 96 | – | –
CN(C)c1ccnc2c[cH-]cc12.[Fe].c1ccc(-[c-]2[c-](-c3ccccc3)[c-](-c3ccccc3)[c-](-c3ccccc3)[c-]2-c2ccccc2)cc1 (stereo not given) | 32% (active) | 6.08 | -38.5 | – | –
Cn1c(N)c(C(=O)COC(=O)c2ccccc2C(=O)c2ccc(Cl)c([N+](=O)[O-])c2)c(=O)n(C)c1=O | 26.2% (active) | 98.5 | 99 | – | –
